Source: PubChem
RBX1-CUL1 inh: inhibitors of human ROC1-CUL1 ubiquitin ligase activity. inhibition, % at 10 µM. E3 ubiquitin-protein ligase RBX1 (Homo sapiens) + Cullin-1 (Homo sapiens), P62877+Q13616. in vitro K48 di-Ub FRET, acceptor:donor ratio, 45 min. hit rate 0.6% among 140,000. AID 1347404, 2020; in the data active means inhibition above about 25%
Target sequence (P62877 whole entry, looked up): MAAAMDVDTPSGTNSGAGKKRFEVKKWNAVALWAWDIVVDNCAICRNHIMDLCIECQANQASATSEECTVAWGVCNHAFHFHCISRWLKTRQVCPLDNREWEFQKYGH
Target sequence (Q13616 whole entry, looked up): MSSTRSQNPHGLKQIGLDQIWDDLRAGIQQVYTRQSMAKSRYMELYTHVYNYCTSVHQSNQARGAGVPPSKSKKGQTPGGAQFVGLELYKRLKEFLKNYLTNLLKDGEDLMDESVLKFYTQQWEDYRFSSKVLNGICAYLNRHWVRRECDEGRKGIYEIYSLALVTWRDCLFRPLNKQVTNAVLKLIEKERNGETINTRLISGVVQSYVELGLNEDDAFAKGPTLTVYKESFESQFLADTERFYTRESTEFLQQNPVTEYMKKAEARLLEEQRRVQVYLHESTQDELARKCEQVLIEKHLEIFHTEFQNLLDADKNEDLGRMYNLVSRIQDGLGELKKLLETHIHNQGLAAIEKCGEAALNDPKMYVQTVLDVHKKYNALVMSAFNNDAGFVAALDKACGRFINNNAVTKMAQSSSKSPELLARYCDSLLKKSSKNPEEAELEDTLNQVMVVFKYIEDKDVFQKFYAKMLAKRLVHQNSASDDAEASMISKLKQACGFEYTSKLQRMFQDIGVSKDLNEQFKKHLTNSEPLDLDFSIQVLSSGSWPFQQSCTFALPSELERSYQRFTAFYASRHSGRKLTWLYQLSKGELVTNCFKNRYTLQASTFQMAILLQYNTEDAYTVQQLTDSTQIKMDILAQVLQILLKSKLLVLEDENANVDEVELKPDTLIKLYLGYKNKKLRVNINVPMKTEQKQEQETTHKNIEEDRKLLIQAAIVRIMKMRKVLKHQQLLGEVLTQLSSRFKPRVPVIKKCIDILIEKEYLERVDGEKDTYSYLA
A number is an active result; – = inactive. This excerpt belongs to a sample that is enriched for hits.

SMILES	RBX1-CUL1 inh
CC#CCN1C(=O)NC(CCc2ccccc2)(C2CCN(Cc3cccc(OCCO)c3)CC2)C1=O (stereo not given)	–
Nc1cnccc1Sc1cccc(C(F)(F)F)c1	–
COc1ccc(C(=O)Nc2ccc3nc(SCC(=O)N4CCOCC4)sc3c2)cc1	–
COCC(=O)Nc1c(C(C)C)cccc1C(C)C	–
CCOC(=O)c1ccc(NC(=O)CN2C(=O)S/C(=C/C(C)=C/c3ccccc3)C2=O)cc1	–
COc1cc2c(cc1OC)CN(S(=O)(=O)c1ccc(Cl)s1)CC2	–
CCC(C)Oc1c(Cl)cc(/C=C2\C(=O)NC(=S)N(C)C2=O)cc1OC (stereo not given)	–
CCC1(N)C(=O)c2ccccc2C1=O	–
Ic1ccc(OCc2cccc3nsnc23)cc1	–
O=C1NC(=S)N(c2ccc(Br)cc2)C(=O)/C1=C/c1cccn1-c1ccccc1	–
O=c1c(-c2ccccc2)c1-c1ccccc1	–
Cc1ccc([C@@H]2Nc3c(ccc(C(=O)O)c3C)[C@@H]3C=CC[C@@H]32)cc1	97
CCOc1ccc(/C=C2/C(=O)NN(c3ccc(I)cc3)C2=O)cc1	–
CC1(C)NC(=O)c2ccccc2O1	–
CSc1ccc(C2N(c3ccc(C)cc3)CCN2c2ccc(C)cc2)cc1	–
CCOc1ccc(N2C(=O)/C(=C/c3cccn3C)C(=O)NC2=S)cc1	–
Cc1ccc(C)c(Nc2nc(Cl)nc(N3CCOCC3)n2)c1	–
Cc1cccc2c1NC1(CCCCCC1)CC2C (stereo not given)	–
CC(Sc1ccc(Cl)cc1)C(=O)N1CCN(c2ccccn2)CC1 (stereo not given)	–
Cc1ccc(COc2ccc(/C=C3\C(=O)NN(c4ccccc4)C3=O)cc2)cc1	–
O=C(COC(=O)c1ccc(NC(=O)c2ccc(Cl)cc2)cc1)c1cccc([N+](=O)[O-])c1	–
COc1cc(/C=C2/SC(=S)NC2=O)ccc1OCc1ccc(F)cc1	–
COc1cc(C2C3=C(CC(C)(C)CC3=O)N(Nc3ccccc3)C(=N)C2C#N)ccc1OCc1ccccc1 (stereo not given)	–
O=C1NC(=Nc2ccc(C(=O)O)cc2)S/C1=C/c1ccccc1OCc1ccccc1	94.5
CCc1ccc(N2C(=O)/C(=C/c3cccn3-c3ccccc3)C(=O)NC2=S)cc1	–
SMILES	RBX1-CUL1 inh
Cc1ccsc1C(=O)NCC1Cc2cc(F)cc(-c3ccccn3)c2O1 (stereo not given)	–
O=C(NCCCc1cccnc1)c1ccc2oc(-c3cccc(F)c3)nc2c1	–
O=C(Nc1ccc2oc(-c3cc(Cl)ccc3Cl)nc2c1)c1ccccc1[N+](=O)[O-]	–
C=CCc1cc(/C=C2\C(=O)NC(=O)N(c3ccc(Br)c(C)c3)C2=O)cc(OCC)c1O	–
Cn1cncc1Cn1ccc(-c2cccc(-c3nccc4occc34)c2)n1	–
CCOC(=O)C1C(C)=NC(=O)NC1c1ccccc1C(F)(F)F (stereo not given)	–
c1cc(CN2CCc3[nH]nc(-c4ccc5c(c4)OCO5)c3C2)ccn1	–
O=C(O)c1cccc(-c2ccc(/C=C3\SC(=S)N(c4cccc(F)c4)C3=O)o2)c1	94.0
O=C1NN(c2ccc(Cl)c(Cl)c2)C(=O)/C1=C/c1ccc(Cl)cc1	78
O=C(NNc1ccc([N+](=O)[O-])cc1[N+](=O)[O-])c1cccc2ccccc12	–
CC1(C)Cc2nc(C(C)(C)C)ncc2C(NC2CCOCC2)C1 (stereo not given)	–
COc1cccc(C(=O)NCC2CCCN(C3CCSCC3)C2)c1OC (stereo not given)	–
CCOc1ccc(N2C(=O)C(C=Nc3cc(N)cc(C(=O)O)c3)C(=O)NC2=S)cc1 (stereo not given)	90
O=c1/c(=C\c2cccs2)sc2n1C(c1cccc(F)c1)C1=C(N=2)c2ccccc2CC1 (stereo not given)	–
Cc1ccc(N2C(=O)/C(=C/c3ccc(-c4ccc(C(=O)O)cc4)o3)C(=O)N(c3ccccc3)C2=S)cc1C	–
COC(=O)c1ccc([C@@H]2Nc3c(OC)ccc(C)c3[C@@H]3C=CC[C@@H]32)cc1	–
COc1ccc(CCCC(=O)NCC(=O)N/N=C/c2cccc(Cl)c2Cl)cc1	–
CCOCC(=O)Nc1nnc(CC)s1	–
Fc1cccc(F)c1CCC1CCCN(Cc2ncc[nH]2)C1 (stereo not given)	–
COc1ccc(-c2ccccc2NC(=O)C2CCCN2Cc2nccn2C)cc1 (stereo not given)	–
O=C1Nc2ccc(Br)cc2/C1=C/c1cc(O)c(O)c(Br)c1	65.7
Cc1occc1C(=O)N1CCC(N2CCCC(C(=O)NC3CC3)C2)CC1 (stereo not given)	25.0
Cc1ccc(N2C(=O)/C(=C\c3ccc(-c4ccc(Br)cc4[N+](=O)[O-])o3)C(=O)N(c3ccccc3)C2=S)cc1C	56.0
Cc1nc(-c2ccncc2)ncc1C(C)NCc1cccc(O)c1 (stereo not given)	–
COc1ccc(N=C(NO)/C(C)=N\N=C(\C)C(=Nc2ccc(OC)cc2)NO)cc1	–
SMILES	RBX1-CUL1 inh
N#Cc1c(N)nc(SCC(=O)c2ccc(O)c(O)c2)c(C#N)c1-c1ccc(OCc2ccccc2)cc1	–
Cn1c(=O)c2c(nc(NCCN)n2Cc2ccc(Cl)cc2)n(C)c1=O	27
CCN(CCn1cccn1)Cc1c(C(=O)N2C[C@@H](C)O[C@@H](C)C2)nc2sccn12	–
Cc1cccc(NC(=O)c2c(-c3c(F)cccc3Cl)noc2C)c1	–
N#CC1=C(c2ccco2)C2CCCCC2=NC1=S (stereo not given)	–
CCN(CC)c1ccc(/C=C2/C(=O)NN(c3cccc(Br)c3)C2=O)cc1	–
Cc1ccc(NCc2ccc([N+](=O)[O-])cc2)cc1C	–
CN1C(=O)C(=NCCc2ccccc2)C2c3ccccc3C(=O)c3cccc1c32 (stereo not given)	36
C=CCO[C@H]1[C@H](NC(=O)COC)c2ccccc2C12CCN(C(=O)Cc1ccccc1F)CC2	–
O=C1NN(c2ccccc2)C(=O)/C1=C/c1ccc2c(c1)OCO2	–
CC(C)CCCC(C)C1CCC2C3CCC4C(C)[C@@H](O)CCC4(C)C3CCC12C (stereo not given in full)	–
CCOC(=O)C1=C(C)N=c2s/c(=C\c3cc(Br)c(O)c(OC)c3)c(=O)n2C1c1ccc(OC)cc1 (stereo not given)	53.2
O=C1NN(c2ccc(Cl)cc2)C(=O)/C1=C/c1ccc2c(c1)OCO2	–
CN(Cc1ccno1)Cc1cn[nH]c1-c1ccc(-c2ccccc2)cc1	–
COc1cccc(/C=C/C(=O)c2ccccc2)c1	–
O=c1/c(=C\c2cc(Cl)cc(Cl)c2O)sc2n1C(c1ccc(Cl)cc1Cl)C1=C(N=2)c2ccccc2CC1 (stereo not given)	35
O=C(O)CNC(=S)NC(=O)c1sc2ccccc2c1Cl	–
CCc1ccc(NC(=O)c2snnc2C)cc1	–
O=C(/C=C/c1cc[n+](CC(=O)c2ccc3cccc4c3c2CC4)cc1)c1ccc2cccc3c2c1CC3	87
COC(=O)CSc1ncc(-c2ccc(F)cc2)c(C2CCCN(C(=O)c3csc(C)n3)C2)n1 (stereo not given)	–
CCc1nnc(NC(=O)COC)s1	–
CCOC(=O)c1cccc(-n2c(C)cc(/C=C3\C(=O)NC(=O)N(c4ccc(C)c(C)c4)C3=O)c2C)c1	–
Nc1ccc(Br)c2cccnc12	62
